# Data from PubChem BioAssay (NCATS).
# Records with an inconclusive call do not appear. A call without a number means that no potency is given here. Calls of active or inactive are those of the source. Calls follow the shape of the dose curve; as a rule, active = well fitted inhibition curve with a large enough effect; inconclusive = small, poorly fitted or top-dose-only effect; inactive = flat fitted curve, though single readings scatter.
# Key:
# Experiment in all cases: qHTS profiling for inhibitors of Plasmodium falciparum proliferation (AID 504749); also: nearly all actives have a fitted effect of over 60% in size
# Conditions in all cases: P. falciparum in erythrocytes, SYBR Green DNA, 72 h; series mostly up to 28.7 µM
# CP252 = test system: CP252
# Outline: (§1)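 Parasite proliferation within erythrocytes, 72 h exposure. Endpoint: SYBR Green I fluorescence after overnight lysis at room temperature. Controls: 0.29 uM artemisinin, DMSO.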
# CP256 = test system: CP256
# Outline: as §1
# CP260 = test system: CP260
# Outline: as §1
# CP262 = test system: CP262
# Outline: as §1
# CP265 = test system: CP265
# Outline: as §1
# CP266 = test system: CP266
# Outline: as §1
# CP268 = test system: CP268
# Outline: as §1
# CP269 = test system: CP269
# Outline: as §1
# CP286 = test system: CP286
# Outline: as §1
# CP291 = test system: CP291
# Outline: as §1
# CP297 = test system: CP297
# Outline: as §1
# CP305 = test system: CP305
# Outline: as §1
# CP315 = test system: CP315
# Outline: as §1
# CP325 = test system: CP325
# Outline: as §1
# CP329 = test system: CP329
# Outline: as §1
# CP335 = test system: CP335
# Outline: as §1
# DFO2036 = test system: DFO2036
# Outline: as §1
# DIV17 = test system: DIV17
# Outline: as §1
# DIV30 = test system: DIV30
# Outline: as §1
# DIV14 = test system: DIV14
# Outline: as §1
# Potency is read from the fitted curve at half-maximal effect.
Compound,Potency (CP252),Potency (CP256),Potency (CP260),Potency (CP262),Potency (CP265),Potency (CP266),Potency (CP268),Potency (CP269),Potency (CP286),Potency (CP291),Potency (CP297),Potency (CP305),Potency (CP315),Potency (CP325),Potency (CP329),Potency (CP335),Potency (DFO2036),Potency (DIV17),Potency (DIV30),Potency (DIV14)
NC(=O)NO,inactive,inactive,inactive,inactive,inactive,inactive,inactive,inactive,inactive,inactive,inactive,inactive,inactive,inactive,inactive,inactive,inactive,inactive,inactive,
CS(=O)(=O)Nc1ccc([N+](=O)[O-])cc1Oc1ccccc1,inactive,inactive,inactive,inactive,inactive,inactive,inactive,inactive,inactive,inactive,inactive,inactive,inactive,inactive,inactive,inactive,inactive,inactive,inactive,inactive
NCCS(=O)(=O)O,inactive,inactive,inactive,inactive,inactive,inactive,inactive,inactive,inactive,,inactive,inactive,,inactive,inactive,inactive,inactive,inactive,inactive,inactive
CC(C)C(=O)Nc1ccc([N+](=O)[O-])c(C(F)(F)F)c1,inactive,inactive,inactive,inactive,inactive,inactive,inactive,inactive,inactive,inactive,inactive,inactive,inactive,inactive,inactive,inactive,inactive,inactive,inactive,inactive
CC(C)(C)C(=O)Oc1ccc(S(=O)(=O)Nc2ccccc2C(=O)NCC(=O)O)cc1,inactive,inactive,inactive,inactive,inactive,inactive,inactive,inactive,inactive,inactive,inactive,inactive,inactive,inactive,inactive,inactive,inactive,inactive,inactive,inactive
Clc1ccc2nsnc2c1NC1=NCCN1,inactive,inactive,inactive,inactive,inactive,inactive,inactive,inactive,inactive,inactive,inactive,inactive,inactive,inactive,inactive,inactive,inactive,inactive,inactive,inactive
COc1ccccc1OCC(O)CN1CCN(CC(=O)Nc2c(C)cccc2C)CC1 (configuration not stated),inactive,inactive,inactive,inactive,inactive,inactive,inactive,inactive,inactive,inactive,inactive,inactive,inactive,inactive,inactive,inactive,inactive,inactive,inactive,inactive
CC[N+](CC)(CC)CCOc1cccc(OCC[N+](CC)(CC)CC)c1OCC[N+](CC)(CC)CC,inactive,inactive,inactive,inactive,inactive,inactive,inactive,inactive,inactive,inactive,inactive,inactive,inactive,inactive,inactive,inactive,inactive,inactive,inactive,inactive
Cc1ccc(C(=O)Nc2ccc(S(=O)(=O)O)c3cc(S(=O)(=O)O)cc(S(=O)(=O)O)c23)cc1NC(=O)c1cccc(NC(=O)Nc2cccc(C(=O)Nc3cc(C(=O)Nc4ccc(S(=O)(=O)O)c5cc(S(=O)(=O)O)cc(S(=O)(=O)O)c45)ccc3C)c2)c1,inactive,inactive,inactive,inactive,inactive,inactive,inactive,inactive,inactive,inactive,inactive,inactive,inactive,inactive,inactive,inactive,inactive,inactive,inactive,inactive
CN1C(C(=O)Nc2ccccn2)=C(O)c2ccccc2S1(=O)=O,inactive,inactive,inactive,inactive,inactive,inactive,inactive,inactive,inactive,inactive,inactive,inactive,inactive,inactive,inactive,inactive,inactive,inactive,inactive,inactive
CN(C)c1nc(N(C)C)nc(N(C)C)n1,inactive,inactive,inactive,inactive,inactive,inactive,inactive,inactive,inactive,inactive,inactive,inactive,inactive,inactive,inactive,inactive,inactive,inactive,inactive,inactive
CS(=O)(=O)CCNCc1ccc(-c2ccc3ncnc(Nc4ccc(OCc5cccc(F)c5)c(Cl)c4)c3c2)o1,inactive,inactive,inactive,inactive,inactive,inactive,,inactive,inactive,inactive,,inactive,inactive,inactive,inactive,inactive,inactive,inactive,inactive,inactive
Cn1c(=O)c2c(ncn2C)n(C)c1=O,inactive,inactive,inactive,inactive,inactive,inactive,inactive,inactive,inactive,inactive,inactive,inactive,inactive,inactive,inactive,inactive,inactive,inactive,inactive,inactive
Cn1c(=O)c2[nH]cnc2n(C)c1=O,inactive,inactive,inactive,inactive,inactive,inactive,inactive,inactive,inactive,inactive,inactive,inactive,inactive,inactive,inactive,inactive,inactive,inactive,inactive,inactive
Cc1cc(C(C)(C)C)cc(C)c1CC1=NCCN1,inactive,inactive,inactive,inactive,inactive,inactive,,inactive,inactive,inactive,inactive,inactive,inactive,inactive,inactive,inactive,inactive,,inactive,
O=c1c(-c2ccc(O)cc2)coc2cc(O)cc(O)c12,inactive,inactive,inactive,inactive,inactive,inactive,inactive,inactive,inactive,inactive,inactive,inactive,inactive,inactive,inactive,inactive,inactive,inactive,inactive,inactive
Cc1cn([C@H]2C[C@H](N=[N+]=[N-])[C@@H](CO)O2)c(=O)[nH]c1=O,inactive,inactive,inactive,inactive,inactive,inactive,inactive,inactive,inactive,inactive,inactive,inactive,inactive,inactive,inactive,inactive,inactive,inactive,inactive,inactive
CC(CCc1ccc(O)cc1)NCCc1ccc(O)c(O)c1 (configuration not stated),inactive,inactive,inactive,inactive,inactive,inactive,inactive,inactive,inactive,inactive,inactive,inactive,inactive,inactive,inactive,inactive,inactive,inactive,inactive,inactive
Nc1nnc(-c2cccc(Cl)c2Cl)c(N)n1,inactive,inactive,inactive,inactive,inactive,inactive,inactive,inactive,inactive,inactive,inactive,inactive,inactive,inactive,inactive,inactive,inactive,inactive,,inactive
NC(=O)OCC(COC(N)=O)c1ccccc1,inactive,inactive,inactive,inactive,inactive,inactive,inactive,inactive,inactive,inactive,inactive,inactive,inactive,inactive,inactive,,inactive,inactive,inactive,inactive

Compound,Potency (CP252),Potency (CP256),Potency (CP260),Potency (CP262),Potency (CP265),Potency (CP266),Potency (CP268),Potency (CP269),Potency (CP286),Potency (CP291),Potency (CP297),Potency (CP305),Potency (CP315),Potency (CP325),Potency (CP329),Potency (CP335),Potency (DFO2036),Potency (DIV17),Potency (DIV30),Potency (DIV14)
Cc1cnc(C(=O)NCCc2ccc(S(=O)(=O)NC(=O)NC3CCCCC3)cc2)cn1,inactive,inactive,inactive,inactive,inactive,inactive,inactive,inactive,inactive,inactive,inactive,inactive,inactive,inactive,inactive,inactive,inactive,inactive,inactive,inactive
NCCc1cnc[nH]1,inactive,inactive,inactive,inactive,inactive,inactive,inactive,inactive,inactive,inactive,inactive,inactive,inactive,inactive,inactive,inactive,inactive,inactive,inactive,inactive
Cc1cc(C(C)(C)C)c(O)c(C)c1CC1=NCCN1,inactive,inactive,inactive,inactive,inactive,inactive,inactive,inactive,inactive,inactive,inactive,inactive,inactive,inactive,inactive,inactive,inactive,inactive,inactive,inactive
COc1ccc2[nH]cc(CCNC(C)=O)c2c1,inactive,inactive,inactive,inactive,inactive,inactive,inactive,inactive,inactive,inactive,inactive,inactive,,inactive,inactive,inactive,inactive,inactive,inactive,inactive
COc1cc2c(c(OC)c1OC)-c1ccc(OC)c(=O)cc1[C@@H](NC(C)=O)CC2,inactive,inactive,inactive,inactive,inactive,inactive,inactive,inactive,inactive,inactive,inactive,inactive,inactive,inactive,inactive,,inactive,inactive,inactive,inactive
NCCCCCC(=O)O,inactive,inactive,inactive,inactive,inactive,inactive,inactive,inactive,inactive,inactive,inactive,inactive,inactive,inactive,inactive,inactive,inactive,inactive,inactive,inactive
CN1CCN2c3ccccc3Cc3ccccc3C2C1 (configuration not stated),inactive,inactive,inactive,inactive,inactive,inactive,inactive,inactive,inactive,inactive,inactive,inactive,inactive,inactive,inactive,inactive,inactive,inactive,inactive,inactive
O=C(c1ccc(F)cc1)C1CCN(CCn2c(=O)[nH]c3ccccc3c2=O)CC1,inactive,inactive,inactive,inactive,inactive,inactive,,inactive,,,inactive,,inactive,inactive,inactive,inactive,inactive,,inactive,
CCCNCC(O)COc1ccccc1C(=O)CCc1ccccc1 (configuration not stated),631 nM (active),1 µM (active),891 nM (active),4.78 µM (active),355 nM (active),10.7 µM (active),4.26 µM (active),3.79 µM (active),1.58 µM (active),4.26 µM (active),3.79 µM (active),4.26 µM (active),4.78 µM (active),4.26 µM (active),6.75 µM (active),3.01 µM (active),1 µM (active),536 nM (active),1.69 µM (active),
CC(C)Cc1ccc(C(C)C(=O)O)cc1 (configuration not stated),inactive,inactive,inactive,inactive,inactive,inactive,inactive,inactive,inactive,inactive,inactive,inactive,inactive,inactive,inactive,inactive,inactive,inactive,inactive,inactive
C[C@](N)(Cc1ccc(O)c(O)c1)C(=O)O,inactive,inactive,inactive,inactive,inactive,inactive,inactive,inactive,inactive,inactive,inactive,inactive,inactive,inactive,inactive,inactive,inactive,inactive,inactive,inactive
N[C@@H](Cc1c[nH]c2ccc(O)cc12)C(=O)O,inactive,inactive,inactive,inactive,inactive,inactive,inactive,inactive,inactive,inactive,inactive,inactive,inactive,inactive,inactive,inactive,inactive,inactive,inactive,inactive
Cn1cnc2c1c(=O)[nH]c(=O)n2C,inactive,inactive,inactive,inactive,inactive,inactive,inactive,inactive,inactive,inactive,inactive,inactive,inactive,inactive,inactive,inactive,inactive,inactive,inactive,inactive
CCOC(=O)C(C)(C)Oc1ccc(Cl)cc1,inactive,inactive,inactive,inactive,inactive,inactive,inactive,inactive,inactive,inactive,inactive,inactive,inactive,inactive,inactive,inactive,inactive,inactive,inactive,inactive
CN1CCC(=C2c3ccccc3C=Cc3ccccc32)CC1,inactive,inactive,inactive,inactive,inactive,inactive,,,inactive,inactive,inactive,inactive,inactive,inactive,inactive,,inactive,,inactive,
CN(CCOc1ccc(NS(C)(=O)=O)cc1)CCc1ccc(NS(C)(=O)=O)cc1,inactive,inactive,inactive,inactive,inactive,inactive,inactive,inactive,inactive,inactive,,inactive,inactive,inactive,inactive,inactive,inactive,inactive,inactive,inactive
COc1ccccc1N1CCN(CC(O)COc2cccc3ccccc23)CC1 (configuration not stated),inactive,inactive,inactive,inactive,inactive,inactive,inactive,inactive,inactive,inactive,inactive,inactive,inactive,inactive,inactive,inactive,inactive,,inactive,
NS(=O)(=O)c1cc2c(cc1Cl)NCNS2(=O)=O,inactive,inactive,inactive,inactive,inactive,inactive,inactive,inactive,inactive,inactive,inactive,inactive,inactive,inactive,inactive,inactive,inactive,inactive,inactive,inactive
O=C1N(c2ccccc2)c2ccccc2C1(Cc1ccncc1)Cc1ccncc1,inactive,inactive,inactive,inactive,inactive,inactive,inactive,inactive,inactive,inactive,,inactive,inactive,inactive,inactive,inactive,inactive,inactive,inactive,inactive
